The other results are listed elsewhere or left out. No count for the full screen is at hand.

In this assay the target is furin, P09958. Kind of assay: furin cleavage Z-score vs untreated control; higher = more cleavage, active = 3.5 or more, inactive = 1 or less, 8 variable residues between constant flanks. The essentials:
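Peptides 8 residues long, fused to a cDNA oligonucleotide, were fixed to magnetic beads by the N-terminus and exposed to purified furin. The 0.01 ml reactions contained 50 mM HEPES pH 7.5 with CaCl2 and NaCl at 1:10 enzyme:substrate and ran 7.5, 15 or 30 min. For the cleavage Z-score, log counts of sequenced released DNA were compared with furin-free reactions, lowess-adjusted and scaled by median absolute deviation.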

Sequence of furin, P09958 (P09958 whole entry, the tested form may be a part): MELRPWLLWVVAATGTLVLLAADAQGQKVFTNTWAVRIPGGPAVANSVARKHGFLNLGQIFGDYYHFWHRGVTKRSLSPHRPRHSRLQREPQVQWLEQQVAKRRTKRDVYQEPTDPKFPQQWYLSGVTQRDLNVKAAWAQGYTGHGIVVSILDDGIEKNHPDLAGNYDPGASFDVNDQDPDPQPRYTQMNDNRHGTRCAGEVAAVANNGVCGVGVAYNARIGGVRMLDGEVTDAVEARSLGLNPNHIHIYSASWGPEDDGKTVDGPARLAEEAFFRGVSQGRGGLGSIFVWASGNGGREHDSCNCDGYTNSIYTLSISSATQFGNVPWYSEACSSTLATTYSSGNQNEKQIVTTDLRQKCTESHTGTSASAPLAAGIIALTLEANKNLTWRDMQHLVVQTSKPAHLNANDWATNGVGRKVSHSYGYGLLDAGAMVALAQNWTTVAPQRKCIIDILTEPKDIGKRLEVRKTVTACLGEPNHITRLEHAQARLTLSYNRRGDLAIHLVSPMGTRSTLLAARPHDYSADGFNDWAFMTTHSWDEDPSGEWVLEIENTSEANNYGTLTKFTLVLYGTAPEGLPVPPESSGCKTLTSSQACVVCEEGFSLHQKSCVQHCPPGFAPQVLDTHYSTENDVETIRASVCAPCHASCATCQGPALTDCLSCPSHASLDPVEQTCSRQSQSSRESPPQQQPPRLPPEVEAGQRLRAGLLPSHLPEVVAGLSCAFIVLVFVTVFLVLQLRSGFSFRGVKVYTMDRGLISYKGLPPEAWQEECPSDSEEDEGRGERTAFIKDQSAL

As for CASREVPCHRAGNASASA [HC2437], the “furin cleavage Z-score” value is 0.554 (inactive) (7.5 min), 0.537 (inactive) (15 min) and 0.935 (inactive) (30 min).

With CATTPTSGSWAGNASASA [HC56], the “furin cleavage Z-score” value is, setting by setting: (7.5 min) -1.1 (inactive); (15 min) -0.337 (inactive); (30 min) -0.847 (inactive).

In the case of CAETEVPCHRAGNASASA [HC2458], the “furin cleavage Z-score” value is, setting by setting: (7.5 min) 0.00837 (inactive); (15 min) 0.231 (inactive); (30 min) 0.879 (inactive).

For CARSKRSPGGAGNASASA [FS-1931], the “furin cleavage Z-score” value is 9.79 (active) (7.5 min), 8.88 (active) (15 min) and 8.01 (active) (30 min).

Take CARSPRSASTAGNASASA [FS-1932]: the “furin cleavage Z-score” value (7.5 min) is 4.66 (active), the “furin cleavage Z-score” value (15 min) is 5.46 (active) and the “furin cleavage Z-score” value (30 min) is 7.33 (active).

Turning to CARSKRSLSCAGNASASA [FS-2183], the “furin cleavage Z-score” value is 1.81 (7.5 min), 2.42 (15 min) and 5.07 (active) (30 min).

On to CARSKRSKNQAGNASASA [FS-1973], for which the “furin cleavage Z-score” value runs as follows: (7.5 min) 5.82 (active); (15 min) 7.57 (active); (30 min) 6.19 (active).

Take CARSPRGVLRAGNASASA [FS-3089]: the “furin cleavage Z-score” value (7.5 min) was -0.934 (inactive), the “furin cleavage Z-score” value (15 min) is -0.739 (inactive) and the “furin cleavage Z-score” value (30 min) is -0.752 (inactive).

Consider CARSSKDTSTAGNASASA [FS-2820], for which the “furin cleavage Z-score” value (7.5 min) was -0.514 (inactive), the “furin cleavage Z-score” value (15 min) was -1.51 (inactive) and the “furin cleavage Z-score” value (30 min) is -0.361 (inactive).

Consider CAWSKRSLSQAGNASASA [FS-3178], for which the “furin cleavage Z-score” value reads like this: (7.5 min) 0.451 (inactive); (15 min) 1.67; (30 min) 2.52.

Regarding CARKNRSKNQAGNASASA [FS-3223], the “furin cleavage Z-score” value runs as follows: (7.5 min) 0.698 (inactive); (15 min) -0.524 (inactive); (30 min) 0.1 (inactive).

For the sequence CAMAECSQHLAGNASASA [HC1683], the “furin cleavage Z-score” value is, setting by setting: (7.5 min) 0.693 (inactive); (15 min) -0.153 (inactive); (30 min) 0.354 (inactive).

Take CAEANAEDVVAGNASASA [HC1366]: the “furin cleavage Z-score” value by setting is: (7.5 min) 0.916 (inactive); (15 min) -1.42 (inactive); (30 min) -0.854 (inactive).

In the case of CAKHMWNFISAGNASASA [HC1042], the “furin cleavage Z-score” value (7.5 min) is -0.105 (inactive), the “furin cleavage Z-score” value (15 min) is -0.376 (inactive) and the “furin cleavage Z-score” value (30 min) was -0.363 (inactive).

For CAITGHRMAWAGNASASA [HC317], the “furin cleavage Z-score” value (7.5 min) is -0.992 (inactive), the “furin cleavage Z-score” value (15 min) was -0.446 (inactive) and the “furin cleavage Z-score” value (30 min) was -1.11 (inactive).

Regarding CAPVYCFTPSAGNASASA [HC413], the “furin cleavage Z-score” value was 0.856 (inactive) (7.5 min), 1.3 (15 min) and 0.586 (inactive) (30 min).

As to CARSKRCSCSAGNASASA [FS-2809], the “furin cleavage Z-score” value runs as follows: (7.5 min) 0.463 (inactive); (15 min) -0.402 (inactive); (30 min) 1.36.

On to CARSPRSPPGAGNASASA [FS-3091], for which the “furin cleavage Z-score” value is 2.88 (7.5 min), 4.13 (active) (15 min) and 4.13 (active) (30 min).

Consider CARSKRDPIIAGNASASA [FS-3206], for which the “furin cleavage Z-score” value reads like this: (7.5 min) -1.19 (inactive); (15 min) 0.347 (inactive); (30 min) 1.06.

For CARSARSPPGAGNASASA [FS-3074], the “furin cleavage Z-score” value by setting is: (7.5 min) -0.433 (inactive); (15 min) -0.609 (inactive); (30 min) -0.311 (inactive).

In the case of CARSKRNIIGAGNASASA [FS-1869], the “furin cleavage Z-score” value was 6.5 (active) (7.5 min), 8.47 (active) (15 min) and 8.95 (active) (30 min).

CARSSRSPPGAGNASASA [FS-3098]: the “furin cleavage Z-score” value (7.5 min) is -0.0484 (inactive), the “furin cleavage Z-score” value (15 min) is 0.711 (inactive) and the “furin cleavage Z-score” value (30 min) was 1.37.

Take CARSKRSSSHAGNASASA [FS-2184]: the “furin cleavage Z-score” value was 7.92 (active) (7.5 min), 8.7 (active) (15 min) and 6.8 (active) (30 min).

Turning to CARRWREVEEAGNASASA [FS-2803], the “furin cleavage Z-score” value runs as follows: (7.5 min) -0.554 (inactive); (15 min) -1.56 (inactive); (30 min) 0.0666 (inactive).

Regarding CARSLREFEEAGNASASA [FS-3087], the “furin cleavage Z-score” value was -2.22 (inactive) (7.5 min), 0.955 (inactive) (15 min) and 0.853 (inactive) (30 min).

Turning to CARYPRNVEEAGNASASA [FS-2850], the “furin cleavage Z-score” value (7.5 min) was 4.99 (active), the “furin cleavage Z-score” value (15 min) was 7.34 (active) and the “furin cleavage Z-score” value (30 min) was 7.13 (active).

As for CARYPRDVRDAGNASASA [FS-2538], the “furin cleavage Z-score” value reads like this: (7.5 min) 8.26 (active); (15 min) 9.51 (active); (30 min) 6.93 (active).

Regarding CAVPPRYPRDAGNASASA [FS-311], the “furin cleavage Z-score” value reads like this: (7.5 min) 5.8 (active); (15 min) 6.12 (active); (30 min) 6.06 (active).

On to CARYQRSHDDAGNASASA [FS-2320], for which the “furin cleavage Z-score” value was 0.707 (inactive) (7.5 min), -0.328 (inactive) (15 min) and 0.764 (inactive) (30 min).

Take CAATPCSAHLAGNASASA [HC2463]: the “furin cleavage Z-score” value reads like this: (7.5 min) 0.828 (inactive); (15 min) 1.41; (30 min) 1.31.

CARHADVIPVAGNASASA [HC728]: the “furin cleavage Z-score” value is -2.29 (inactive) (7.5 min), -0.0929 (inactive) (15 min) and -1.98 (inactive) (30 min).

With CAAEVIAPAVAGNASASA [HC1032], the “furin cleavage Z-score” value (7.5 min) is -0.225 (inactive), the “furin cleavage Z-score” value (15 min) was -0.402 (inactive) and the “furin cleavage Z-score” value (30 min) was -0.162 (inactive).

On to CAVVCCSWSYAGNASASA [HC2048], for which the “furin cleavage Z-score” value was -1.44 (inactive) (7.5 min), -0.879 (inactive) (15 min) and -0.0857 (inactive) (30 min).

As to CANDSRLKRQAGNASASA [FS-1038], the “furin cleavage Z-score” value is, setting by setting: (7.5 min) 6.07 (active); (15 min) 5.6 (active); (30 min) 6.15 (active).

Take CANDSRHLRNAGNASASA [FS-1647]: the “furin cleavage Z-score” value reads like this: (7.5 min) 0.543 (inactive); (15 min) 0.626 (inactive); (30 min) 1.57.

As to CAILWRLKRQAGNASASA [FS-1215], the “furin cleavage Z-score” value (7.5 min) is 10.9 (active), the “furin cleavage Z-score” value (15 min) was 9.84 (active) and the “furin cleavage Z-score” value (30 min) was 7.41 (active).

For the sequence CAFRARQIRYAGNASASA [FS-419], the “furin cleavage Z-score” value by setting is: (7.5 min) 2.8; (15 min) 5.19 (active); (30 min) 2.15.

Consider CAVVCRSMSYAGNASASA [HC90], for which the “furin cleavage Z-score” value is, setting by setting: (7.5 min) 1.85; (15 min) 0.752 (inactive); (30 min) 0.571 (inactive).

As to CANRARFRRAAGNASASA [FS-64], the “furin cleavage Z-score” value (7.5 min) was 8.77 (active), the “furin cleavage Z-score” value (15 min) was 9.51 (active) and the “furin cleavage Z-score” value (30 min) was 7.84 (active).

For CAFSHRQVRYAGNASASA [FS-929], the “furin cleavage Z-score” value (7.5 min) is 0.403 (inactive), the “furin cleavage Z-score” value (15 min) was determined as 1.8 and the “furin cleavage Z-score” value (30 min) stood at 2.61.

On to CALNKSFRRAAGNASASA [FS-354], for which the “furin cleavage Z-score” value by setting is: (7.5 min) 0.697 (inactive); (15 min) -0.445 (inactive); (30 min) 1.37.

As to CAFRARFRRLAGNASASA [FS-526], the “furin cleavage Z-score” value is, setting by setting: (7.5 min) 10.4 (active); (15 min) 12.1 (active); (30 min) 9.87 (active).

In the case of CADCTTPCSGAGNASASA [HC1951], the “furin cleavage Z-score” value (7.5 min) was 0.95 (inactive), the “furin cleavage Z-score” value (15 min) is 0.00642 (inactive) and the “furin cleavage Z-score” value (30 min) turned out to be 1.2.

For the origin of these results see the supplement of paper PMC3545927.
